# Compound activity (PubChem BioAssay)
# FPRL1 ligand = human FPRL1 ligand, with FPR counter-screen | P25090 | FPRL1-expressing cells, fluorescent ligand binding inhibition, flow cytometry | hit rate 0.3% among 24,000 | inhibition, % (no concentration beside the values) | AID 441;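 note: 0% = buffer alone and 100% = receptor blocker peptide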
# Jurkat autofluor = autofluorescence counter-screen for VLA-4 integrin assays. Jurkat cells, compound autofluorescence, flow cytometry; active compounds read high; 1 = vehicle-only cell background. fluorescence ratio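 (tested at 10 µM compound in the well)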. hit rate 0.61% among 24,000;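 active = fluorescence ratio above 2.44, which is 1 plus 3 SD of all ratios; inconclusive = signal too bright to measure linearly, ratio around 10 or more; inactive = fluorescence ratio below 2.44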;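 note: green fluorescence of cells measured with 488 nm excitation and 530 nm emission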
# VLA-4 antagonist = blocks LDV-FITC ligand binding to Mn2+-activated human VLA-4 integrin; P13612; Jurkat cells, LDV-FITC binding with Mn2+, flow cytometry; 100% = Mn2+-driven binding gain fully reversed; inhibition, % at 10 µM (by protocol); hit rate 0.2% among 24,000; AID 529;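 active = inhibition above 50%; inconclusive = compound itself fluorescent, judged against control cell fluorescence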;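 note: 0% = Mn2+ stimulated cells lacking compound and 100% = ligand binding without Mn2+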
# VLA-4 agonist = allosterically activates the human VLA-4 integrin; P13612; Jurkat cells, LDV-FITC binding, flow cytometry; activation, % at 10 µM (by protocol); 24,000 tested, under 10 active;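 active = fluorescent ligand binding to cells raised by more than 40% of the manganese-induced maximum; inconclusive = compound's own fluorescence above 85% of the ligand control signal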;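 note: 0% = ligand binding without compound and 100% = manganese-stimulated maximal binding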
# FPR ligand = human FPR ligand, with FPRL1 counter-screen; inhibition, % (concentration not given with the values); hit rate 0.74% among 24,000; FPR-expressing cells, fluorescent ligand binding, flow cytometry; P21462;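 note: 0% = buffer wells and 100% = receptor blocker peptide wells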
# Target sequence (P21462 whole entry, looked up): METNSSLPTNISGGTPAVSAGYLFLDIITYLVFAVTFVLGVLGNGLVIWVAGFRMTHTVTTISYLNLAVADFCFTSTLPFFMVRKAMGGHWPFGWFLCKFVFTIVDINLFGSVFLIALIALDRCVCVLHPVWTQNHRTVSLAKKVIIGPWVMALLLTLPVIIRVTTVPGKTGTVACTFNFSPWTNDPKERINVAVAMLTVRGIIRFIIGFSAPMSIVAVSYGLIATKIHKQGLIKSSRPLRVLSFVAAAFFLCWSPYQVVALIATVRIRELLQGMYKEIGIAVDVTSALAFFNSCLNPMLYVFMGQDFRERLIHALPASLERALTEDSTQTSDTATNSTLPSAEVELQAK
# * hit, by the source's call; ? = inconclusive; nt = not tested or not shown. Rows were chosen to be rich in hits. Some 1.8% of all compounds tested hit in one or more screens of this group. Cut-off read from the data, not from the text of the source, unless noted: active = inhibition above about 30%; inconclusive = no clear call, values can overlap the other calls; inactive = below that.
SMILES,FPRL1 ligand,Jurkat autofluor,VLA-4 antagonist,VLA-4 agonist,FPR ligand
CC(=O)c1c(C)[nH]c(C(=O)N2CCc3ccccc3C2)c1C,-2,1,60*,1,-7
COc1cccc(C2C(C(=O)c3ccc(C)o3)=C(O)C(=O)N2CCCN(C)C)c1 (configuration not stated),7,1.1,-4,4,6
O=S1(=O)C=C(Sc2nc3cc(Cl)ccc3o2)c2ccccc21,-44,9.6*,?,?,-20
COc1ccc(OC)c(/C=c2\sc3nc(-c4cccs4)nn3c2=O)c1,-44,4.1*,?,?,-22
Cc1ccc2nc(NC(=O)C3CCCN(S(=O)(=O)c4cccc5nonc45)C3)sc2c1 (configuration not stated),-3,3.1*,?,?,-3
CC(C)(C)NC(=O)NC(=O)COc1ccccc1C#N,-2,4*,?,?,5
COc1cc(NS(=O)(=O)c2ccc(Br)s2)cc(OC)c1,?,4.5*,?,?,-39
O=C1NCC(O)=C1C=NC12CC3CC(CC(C3)C1)C2,6,0.97,-4,2,-4
CC(C(=O)N1c2ccc(F)cc2CCC1C)N1C(=O)c2ccccc2C1=O (configuration not stated),0,1,-25,-8,-3
CCCCNC(=O)c1sc(=S)n2c1[nH]c(=O)c1ccccc12,4,1.3,?,?,89*
Cc1ccsc1C1C2=C(CC(C)(C)CC2=O)Nc2ncnn21 (configuration not stated),2,1.1,-41,15,36*
Cc1nc2ccccc2c2oc(C(=O)N3CCc4ccccc43)cc12,26,1.1,-7,-7,38*
CCOc1ccccc1NC(=O)CC1Nc2cc(C)c(C)cc2NC1=O (configuration not stated),-9,4.9*,?,?,4
COc1ccc(CN(C(=O)c2ccccc2OC)C2CCS(=O)(=O)C2)cc1 (configuration not stated),51*,1,-28,-2,51*
O=C(NCc1ccccn1)C(C(=O)c1ccc(F)cc1)n1ccccc1=O (configuration not stated),-12,1,-4,-16,5
COCCN1C(=O)C(O)=C(C(=O)c2cccs2)C1c1ccccc1 (configuration not stated),-5,nt,nt,nt,60*
O=C(NCc1cccnc1)C1c2ccccc2C(=O)N1C1CCCC1 (configuration not stated),7,1.1,-17,8,-7
COc1ccccc1N1C(=O)CC(Sc2nc(C)cc(C)n2)C1=O (configuration not stated),0,0.97,-20,0,-1
Cc1ccccc1-n1c(Cn2c(=O)sc3ccccc32)nnc1SCC(N)=O,6,0.99,-11,4,4
COc1ccc(NC(=O)C2C(=O)NC3(C)CC2c2ccccc2O3)cc1 (configuration not stated),30*,1.1,-2,1,12
O=C(NC1CCCCC1)c1sc(=S)n2c1[nH]c(=O)c1ccccc12,-3,1.3,?,?,62*
Cc1c(CCC#N)c(N2CCN(C3CCCCC3)CC2)n2c(nc3ccccc32)c1C#N,-14,8.6*,?,?,-19
COc1ccccc1-n1c(CNC(=O)c2ccco2)nnc1SCC(=O)Nc1ccc(F)cc1,3,1,-1,-3,47*
COc1ccccc1Oc1c(C)oc2cc(OC(=O)c3ccco3)ccc2c1=O,0,nt,nt,nt,93*
COc1cccc2c1OC1(C)CC2NC(=O)N1c1cccc(C(=O)Nc2ccc3c(c2)OCCO3)c1 (configuration not stated),7,1,18,1,9
SMILES,FPRL1 ligand,Jurkat autofluor,VLA-4 antagonist,VLA-4 agonist,FPR ligand
COc1ccc(C)cc1NC(=O)C1CCCN(S(=O)(=O)c2cccc3nonc23)C1 (configuration not stated),4,1.2,7,-6,1
CCOc1cc(C2C(C(=O)c3ccco3)=C(O)C(=O)N2CCc2ccccc2)ccc1O (configuration not stated),-4,nt,nt,nt,86*
C=CCOc1ccc(C2C(C(=O)c3ccco3)=C(O)C(=O)N2Cc2cccnc2)cc1 (configuration not stated),25,0.97,-36,4,25
CCn1c(=O)cc(SCC(=O)Nc2ccccc2N2CCN(C)CC2)c2ccccc21,9,1.1,7,-6,4
Cc1oc2cc3c(C(=O)OCCN(C)C)c(C)oc3cc2c1C(=O)OCCN(C)C,2,1.1,-4,1,-4
CCOc1cc(NC(=O)c2ccco2)c(OCC)cc1NC(=O)CCc1ccc(OC)cc1,1,1.1,-19,-4,33*
CCCOc1ccc(/C(O)=C2/C(=O)C(=O)N(CCCn3ccnc3)C2c2cccs2)cc1 (configuration not stated),1,nt,nt,nt,6
COc1cccc(C2C(C(=O)c3sc(C)nc3C)=C(O)C(=O)N2CCN2CCOCC2)c1 (configuration not stated),-2,nt,nt,nt,1
O=C(CCCn1c(=O)[nH]c2ccccc2c1=O)NC1CCCCCC1,1,1,-5,2,2
O=S(=O)(NCCc1ccccn1)c1cccs1,4,0.97,-4,2,0
O=C(NCc1ccco1)C1(S(=O)(=O)c2ccc(Cl)cc2)CC1,4,0.99,-5,-4,9
COc1ccccc1/C=c1\sc2nc(-c3ccco3)nn2c1=O,-5,1.2,-10,1,11
COc1ccc(C(C)NC(=O)C2C(=O)NC3(C)CC2c2ccccc2O3)cc1 (configuration not stated),1,0.99,30,-2,2
O=C(C1=C(O)C(=O)N(CC2CCCO2)C1c1cccnc1)c1ccco1 (configuration not stated),-6,nt,nt,nt,39*
Cc1cc(O)c(NC(=O)c2ccc(Br)o2)cc1C,3,1.3,4,-3,0
O=S(=O)(c1cnc[nH]1)N1CCc2ccccc21,33*,3.1*,?,?,?
O=S(=O)(Nc1cccc2ncccc12)c1cccs1,39*,1.2,37,?,13
CC(NC(=O)CC1Nc2ccccc2NC1=O)c1ccccc1 (configuration not stated),-3,1.2,-8,3,-6
O=C(NC1CCCc2ccccc21)C1CCN(c2c(N3CCCC3)c(=O)c2=O)CC1 (configuration not stated),-4,1.2,-11,-13,-8
Nc1nc(C(=O)N2CCOCC2)nn1S(=O)(=O)c1ccc(Cl)cc1,0,1.1,-6,3,-6
O=C(NCCN1CCOCC1)c1nn2c(c1Cl)NC(c1ccccc1)CC2C(F)(F)F (configuration not stated),2,1,-4,4,2
